The values below come from ChEMBL document CHEMBL3988442, “University of Dundee, Small-Polar-MMV Screening Library” (2021).

Holding throughout (design): scale not given: direction of the effect not stated beside the values
The target in experiment [1] is Protein translocase subunit SecA (Escherichia coli (strain K12)) (UniProt P10408). The experiment in a line: Assay to Identify E. coli SecA ATPase Inhibitors. Type of experiment: functional. The settings on record: 30 µM.
The target in experiment [2] is T1, Ubiquitin-activating enzyme e1, putative (Leishmania donovani (strain BPK282A1)) (UniProt E9BSI1).
T1 sequence (whole entry): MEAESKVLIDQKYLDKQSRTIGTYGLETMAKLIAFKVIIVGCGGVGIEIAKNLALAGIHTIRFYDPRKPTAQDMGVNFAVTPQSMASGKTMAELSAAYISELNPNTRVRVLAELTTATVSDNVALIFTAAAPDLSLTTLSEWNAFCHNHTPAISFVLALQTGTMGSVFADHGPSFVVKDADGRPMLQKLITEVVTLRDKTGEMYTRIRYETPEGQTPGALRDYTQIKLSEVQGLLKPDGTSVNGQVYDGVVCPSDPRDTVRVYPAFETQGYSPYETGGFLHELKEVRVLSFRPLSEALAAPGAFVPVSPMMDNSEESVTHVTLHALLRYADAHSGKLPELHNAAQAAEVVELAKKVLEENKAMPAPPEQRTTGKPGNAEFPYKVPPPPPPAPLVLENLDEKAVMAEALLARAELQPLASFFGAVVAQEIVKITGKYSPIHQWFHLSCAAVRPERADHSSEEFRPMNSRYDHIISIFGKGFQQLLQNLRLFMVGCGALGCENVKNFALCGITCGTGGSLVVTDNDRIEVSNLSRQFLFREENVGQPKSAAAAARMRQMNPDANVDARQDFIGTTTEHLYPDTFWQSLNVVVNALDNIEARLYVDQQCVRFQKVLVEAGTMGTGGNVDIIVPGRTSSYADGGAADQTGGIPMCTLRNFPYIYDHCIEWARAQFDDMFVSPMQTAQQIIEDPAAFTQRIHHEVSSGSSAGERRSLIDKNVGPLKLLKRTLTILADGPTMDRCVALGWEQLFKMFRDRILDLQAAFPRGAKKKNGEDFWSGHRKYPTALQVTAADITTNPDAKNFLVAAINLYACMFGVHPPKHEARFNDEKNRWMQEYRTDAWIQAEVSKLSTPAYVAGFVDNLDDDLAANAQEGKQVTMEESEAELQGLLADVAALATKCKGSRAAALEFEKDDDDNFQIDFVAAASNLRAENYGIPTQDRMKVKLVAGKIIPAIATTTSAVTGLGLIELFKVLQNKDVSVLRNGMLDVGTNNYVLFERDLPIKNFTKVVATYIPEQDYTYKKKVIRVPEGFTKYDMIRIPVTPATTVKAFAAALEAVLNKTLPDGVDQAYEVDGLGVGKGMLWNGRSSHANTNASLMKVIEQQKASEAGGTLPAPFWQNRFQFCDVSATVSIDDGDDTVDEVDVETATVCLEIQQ
In words: Leishmania donovani Ubiquitin Activating Enzyme (LdE1). The experiment is classed as functional. The following applies: 30 µM.

Experiment [3] has as its target T2, Aspartate--tRNA(Asp/Asn) ligase (Mycobacterium tuberculosis (strain ATCC 25618 / H37Rv)) (UniProt P9WFW3). Further: in the data most compounds retested in dose-response had high values.
T2 sequence (whole entry): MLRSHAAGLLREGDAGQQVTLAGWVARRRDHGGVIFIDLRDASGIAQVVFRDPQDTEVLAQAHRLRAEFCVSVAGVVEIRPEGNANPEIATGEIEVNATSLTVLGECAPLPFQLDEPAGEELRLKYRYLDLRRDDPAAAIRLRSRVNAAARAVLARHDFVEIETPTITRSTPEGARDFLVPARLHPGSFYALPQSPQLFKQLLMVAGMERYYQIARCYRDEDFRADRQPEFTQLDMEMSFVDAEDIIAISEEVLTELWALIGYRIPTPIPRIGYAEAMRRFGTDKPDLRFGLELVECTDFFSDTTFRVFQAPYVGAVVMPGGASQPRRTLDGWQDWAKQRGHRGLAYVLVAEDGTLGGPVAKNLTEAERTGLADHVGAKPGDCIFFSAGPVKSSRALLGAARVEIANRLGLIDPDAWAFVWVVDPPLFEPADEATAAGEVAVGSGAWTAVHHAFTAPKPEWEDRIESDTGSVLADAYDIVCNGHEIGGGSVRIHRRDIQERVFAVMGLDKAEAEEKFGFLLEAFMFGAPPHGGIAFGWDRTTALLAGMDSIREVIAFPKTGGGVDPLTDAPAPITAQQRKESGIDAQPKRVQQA
The experiment in a line: Assay for Asp RNA synthetase-1 from Mycobacterium tuberculosis. The following applies: 30 µM. The experiment is classed as functional.

The target in experiment [4] is AMP-activated protein kinase, AMPK (Homo sapiens) (UniProt P54646+O43741+P54619+Q9UGJ0+Q9Y478+Q13131+Q9UGI9). The experiment in a line: AMP-dependent Kinase enzyme assay. An in vitro enzyme assay that detects ADP turnover that is directly proportional to AMPK activity. This uses naive AMPK that is activated during the assay with MK-8722. The experiment is classed as functional. The following applies: 30 µM.

Experiment [5] deals with Sialic acid-binding Ig-like lectin 9 (Homo sapiens) (UniProt Q9Y336). The experiment in a line: Hs-Siglec9 ALPHAscreen SOP 20170721. The settings on record: 10 µM. Background: Bead proximity is the source of the signal in Alpha formats.
Chain of Sialic acid-binding Ig-like lectin 9 (Homo sapiens) (Q9Y336 whole entry): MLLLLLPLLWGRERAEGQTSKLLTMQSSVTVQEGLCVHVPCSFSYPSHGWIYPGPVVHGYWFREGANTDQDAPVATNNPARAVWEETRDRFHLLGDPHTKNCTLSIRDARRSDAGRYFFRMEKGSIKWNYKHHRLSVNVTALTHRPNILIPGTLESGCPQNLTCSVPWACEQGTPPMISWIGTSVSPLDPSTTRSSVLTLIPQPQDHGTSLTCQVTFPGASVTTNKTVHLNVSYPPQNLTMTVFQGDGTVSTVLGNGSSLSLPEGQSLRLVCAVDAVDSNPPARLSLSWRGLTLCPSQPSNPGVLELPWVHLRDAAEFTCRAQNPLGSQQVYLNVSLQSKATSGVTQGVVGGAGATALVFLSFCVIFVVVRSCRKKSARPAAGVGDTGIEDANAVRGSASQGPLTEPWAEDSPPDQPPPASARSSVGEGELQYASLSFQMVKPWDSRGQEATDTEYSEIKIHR
In experiment [6] the test system is Trypanosoma cruzi. The experiment in a line: Trypanosoma cruzi phosphomannomutase and mannose-1-phosphate guanylyltransferase assay. Type of experiment: functional. The settings on record: 10 µM.
In experiment [7] the target is T3, Arginase-2, mitochondrial (Homo sapiens) (UniProt P78540).
T3 sequence (whole entry): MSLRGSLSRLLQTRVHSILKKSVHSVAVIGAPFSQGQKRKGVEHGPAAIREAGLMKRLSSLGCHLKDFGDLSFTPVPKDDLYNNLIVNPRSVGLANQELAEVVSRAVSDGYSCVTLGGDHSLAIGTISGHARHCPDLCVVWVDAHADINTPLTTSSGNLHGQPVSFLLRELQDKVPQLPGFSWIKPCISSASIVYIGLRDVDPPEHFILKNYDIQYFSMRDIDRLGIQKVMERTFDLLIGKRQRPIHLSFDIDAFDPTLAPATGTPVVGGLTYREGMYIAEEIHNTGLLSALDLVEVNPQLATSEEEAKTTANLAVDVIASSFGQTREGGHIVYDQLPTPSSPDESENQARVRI
The experiment in a line: in vitro enzyme assay to detect the production of urea directly proportional to the activity of Arginase II. Further: in the data most compounds retested in dose-response had high values. The experiment is classed as functional. The following applies: 33.3 µM.

The target of experiment [8] is T4, Proteasome subunit beta (Trypanosoma cruzi) (UniProt O96673).
T4 sequence (whole entry): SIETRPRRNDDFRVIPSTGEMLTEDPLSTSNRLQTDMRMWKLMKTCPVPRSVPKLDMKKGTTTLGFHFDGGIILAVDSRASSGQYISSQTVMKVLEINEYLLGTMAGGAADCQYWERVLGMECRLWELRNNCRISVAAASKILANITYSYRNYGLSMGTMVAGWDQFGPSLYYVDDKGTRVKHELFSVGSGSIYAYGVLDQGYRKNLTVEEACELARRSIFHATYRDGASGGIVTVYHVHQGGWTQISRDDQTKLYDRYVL
The experiment in a line: Trypanosoma cruzi proteasome chymotrypsin-like activity (TcProtChymo) assay. Further: in the data most compounds retested in dose-response had high values. Type of experiment: functional. The settings on record: 9.37 µM.

The species named for experiment [9] is Homo sapiens. In words: To identify inhibition of the IFN signalling (Jak-Stat) pathway via expression of an eGFP reporter gene under the control of an IFN-stimulated response element (ISRE) containing MxA promoter. Type of experiment: functional. The settings on record: 30 µM. On the technique in general: In a reporter assay the amount or activity of a reporter protein is the signal.

Experiment [10] addresses Shiga toxin 2 (Escherichia coli O157:H7) (UniProt P09385+P09386). In words: E. coli 0.157:H7 Shiga Toxin SOP - stx2 screening assay. Type of experiment: functional. The following applies: 30 µM.
In experiment [11] the target is T5, Tyrosyl-tRNA synthetase, putative (Trypanosoma cruzi (strain CL Brener)) (UniProt Q4DSP6).
T5 sequence (whole entry): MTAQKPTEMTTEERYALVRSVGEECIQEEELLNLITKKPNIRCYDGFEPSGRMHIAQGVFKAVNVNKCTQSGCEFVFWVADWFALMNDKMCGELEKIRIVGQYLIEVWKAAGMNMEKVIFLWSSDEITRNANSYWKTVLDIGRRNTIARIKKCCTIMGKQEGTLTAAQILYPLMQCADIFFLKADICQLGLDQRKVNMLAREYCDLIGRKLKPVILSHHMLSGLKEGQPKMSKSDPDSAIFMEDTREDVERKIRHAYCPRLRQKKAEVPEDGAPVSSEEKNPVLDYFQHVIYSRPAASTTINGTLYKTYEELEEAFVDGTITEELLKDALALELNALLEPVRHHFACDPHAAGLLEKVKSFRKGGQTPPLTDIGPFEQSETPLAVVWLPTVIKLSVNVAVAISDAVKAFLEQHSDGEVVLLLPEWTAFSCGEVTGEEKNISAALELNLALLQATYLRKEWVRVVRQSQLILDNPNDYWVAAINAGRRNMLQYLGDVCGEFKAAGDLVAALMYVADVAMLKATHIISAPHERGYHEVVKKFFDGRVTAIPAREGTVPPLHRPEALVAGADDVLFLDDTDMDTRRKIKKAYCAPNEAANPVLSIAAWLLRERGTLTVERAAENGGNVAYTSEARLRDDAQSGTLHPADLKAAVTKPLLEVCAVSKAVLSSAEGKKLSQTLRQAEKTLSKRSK
The experiment in a line: Trypanosoma cruzi tyrosyl tRNA synthetase (TcYRS) _High Tyrosine SOP. Further: in the data most compounds retested in dose-response had high values. The experiment is classed as functional. The following applies: 30 µM.

The target in experiment [12] is T5, Tyrosyl-tRNA synthetase, putative (Trypanosoma cruzi (strain CL Brener)). In words: Trypanosoma cruzi tyrosyl tRNA synthetase (TcYRS) SOP. Type of experiment: functional. The settings on record: 30 µM.
In experiment [13] the target is Chromo domain-containing protein 1 (Saccharomyces cerevisiae (strain ATCC 204508 / S288c) (Baker's yeast)) (UniProt P32657). In words: ScCHD-1 Enzyme Inhibition Assay. Further: in the data most compounds retested in dose-response had high values. The experiment is classed as functional. The following applies: 30 µM.
Chain of Chromo domain-containing protein 1 (Saccharomyces cerevisiae (strain ATCC 204508 / S288c) (Baker's yeast)) (P32657 whole entry, the tested form may be a part): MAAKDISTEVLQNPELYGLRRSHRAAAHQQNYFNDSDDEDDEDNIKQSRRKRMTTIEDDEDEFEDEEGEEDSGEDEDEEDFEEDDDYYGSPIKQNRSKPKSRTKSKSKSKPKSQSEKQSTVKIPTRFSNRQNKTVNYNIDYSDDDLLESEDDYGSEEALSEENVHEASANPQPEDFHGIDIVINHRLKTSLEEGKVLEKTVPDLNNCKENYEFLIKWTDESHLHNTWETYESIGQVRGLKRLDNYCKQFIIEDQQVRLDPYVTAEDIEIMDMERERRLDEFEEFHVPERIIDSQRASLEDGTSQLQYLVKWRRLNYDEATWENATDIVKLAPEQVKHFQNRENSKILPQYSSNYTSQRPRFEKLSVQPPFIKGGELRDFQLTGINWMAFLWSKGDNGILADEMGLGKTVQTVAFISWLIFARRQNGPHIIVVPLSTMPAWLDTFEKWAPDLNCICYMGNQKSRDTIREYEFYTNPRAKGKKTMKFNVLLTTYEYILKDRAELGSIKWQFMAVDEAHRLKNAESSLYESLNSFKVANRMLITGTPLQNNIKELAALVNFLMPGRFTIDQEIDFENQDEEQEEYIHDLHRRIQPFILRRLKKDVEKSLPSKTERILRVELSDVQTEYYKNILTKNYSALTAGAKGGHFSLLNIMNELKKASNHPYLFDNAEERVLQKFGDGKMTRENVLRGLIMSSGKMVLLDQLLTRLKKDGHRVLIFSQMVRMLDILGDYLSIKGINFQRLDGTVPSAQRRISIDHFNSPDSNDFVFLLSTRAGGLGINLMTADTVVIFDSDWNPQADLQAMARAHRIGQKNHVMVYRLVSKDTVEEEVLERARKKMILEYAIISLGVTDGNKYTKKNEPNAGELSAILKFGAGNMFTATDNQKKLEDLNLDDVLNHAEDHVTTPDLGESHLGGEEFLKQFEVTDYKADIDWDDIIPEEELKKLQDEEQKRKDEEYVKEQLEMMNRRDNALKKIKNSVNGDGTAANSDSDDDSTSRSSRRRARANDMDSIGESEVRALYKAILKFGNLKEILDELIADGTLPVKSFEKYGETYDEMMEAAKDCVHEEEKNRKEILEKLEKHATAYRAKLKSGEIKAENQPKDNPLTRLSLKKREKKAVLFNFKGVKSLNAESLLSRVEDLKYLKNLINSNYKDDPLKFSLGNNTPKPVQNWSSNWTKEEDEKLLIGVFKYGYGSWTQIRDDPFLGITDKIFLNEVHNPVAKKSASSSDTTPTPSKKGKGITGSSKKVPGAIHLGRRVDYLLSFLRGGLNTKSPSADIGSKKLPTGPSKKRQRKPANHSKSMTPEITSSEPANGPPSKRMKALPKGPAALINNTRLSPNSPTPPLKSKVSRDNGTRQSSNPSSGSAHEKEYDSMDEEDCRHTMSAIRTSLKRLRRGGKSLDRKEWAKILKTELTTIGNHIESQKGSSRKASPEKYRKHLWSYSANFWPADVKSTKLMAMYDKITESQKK

For part of these data: Measured potencies and affinities stand elsewhere.

Chain of Protein translocase subunit SecA (Escherichia coli (strain K12)) (P10408 whole entry): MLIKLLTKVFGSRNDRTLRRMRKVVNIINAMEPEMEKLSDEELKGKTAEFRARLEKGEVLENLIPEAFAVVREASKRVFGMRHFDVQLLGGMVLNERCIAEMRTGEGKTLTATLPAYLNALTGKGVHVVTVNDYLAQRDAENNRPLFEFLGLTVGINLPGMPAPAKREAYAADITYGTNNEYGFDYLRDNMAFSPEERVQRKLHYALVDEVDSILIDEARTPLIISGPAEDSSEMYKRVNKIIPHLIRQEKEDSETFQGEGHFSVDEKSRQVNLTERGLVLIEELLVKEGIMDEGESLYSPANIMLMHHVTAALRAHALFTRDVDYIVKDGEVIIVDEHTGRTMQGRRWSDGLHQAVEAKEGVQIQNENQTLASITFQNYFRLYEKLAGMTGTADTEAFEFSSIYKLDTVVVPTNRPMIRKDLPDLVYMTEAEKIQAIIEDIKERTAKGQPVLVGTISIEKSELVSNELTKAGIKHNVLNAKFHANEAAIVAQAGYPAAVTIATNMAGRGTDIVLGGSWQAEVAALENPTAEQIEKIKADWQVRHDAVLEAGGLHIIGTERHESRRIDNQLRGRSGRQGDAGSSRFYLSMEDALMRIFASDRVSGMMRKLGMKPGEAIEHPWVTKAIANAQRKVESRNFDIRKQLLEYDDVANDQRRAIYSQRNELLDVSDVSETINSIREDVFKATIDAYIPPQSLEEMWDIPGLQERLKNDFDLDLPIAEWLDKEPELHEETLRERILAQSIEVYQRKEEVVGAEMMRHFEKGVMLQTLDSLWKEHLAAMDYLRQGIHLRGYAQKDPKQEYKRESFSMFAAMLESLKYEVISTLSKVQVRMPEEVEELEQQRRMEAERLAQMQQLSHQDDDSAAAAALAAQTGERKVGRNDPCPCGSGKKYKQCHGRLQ

Consider `Cc1cc(CC(=O)N2CCN(CC3CC3)[C@@H]3CS(=O)(=O)C[C@@H]32)ccc1F`, for which the Percent Effect in experiment [1] was -1.82%; in experiment [2], 6.94%; in [3] it was 3.29%; in [4], 35.7%; in experiment [5], -0.65%; in [6], 0.0972%. Moreover, the Percent Effect in experiment [7] was 3.53%; in [8] it was 7.02%; in [9], -1.41%; in experiment [10], 1.5%; in experiment [11] it was 7.37%; in experiment [12] it was -15.4%. The Percent Effect in experiment [13] was -3.03%.
As to `O=C1[C@H]2CN(CC3CC3)C[C@H]2CN1c1ccsc1`, the Percent Effect in experiment [1] is -6.19%; in [2] it was -2.7%; in experiment [3], 1.21%; in [4], 4.91%; in experiment [5] it was -3.17%; in experiment [6], -2.44%. Also, the Percent Effect in experiment [7] is -1.59%; in experiment [8], 6.27%; in experiment [9], -11.2%; in experiment [10], -5.46%; in experiment [11] it was 3.24%; in experiment [12], 0%. The Percent Effect in experiment [13] turned out to be 5.84%.
Take `Cc1oc(-c2ccco2)nc1CC(=O)N1CCN(CC(C)(C)O)CC1`: the Percent Effect in [1] is -3.06%; in [2], 5.2%; in [3], 0.144%; in [4], -3.3%; in [5] it was 5.79%; in experiment [6], -0.294%. Besides, the Percent Effect in experiment [7] was found to be 5.68%; in experiment [8], 8%; in experiment [9], 22.9%; in experiment [10], 30.6%; in [11] it was 2.86%; in experiment [12], 9.41%. Moreover, the Percent Effect in experiment [13] was -21.6%.
In the case of `NCC1(c2cccc(Br)c2)CCOCC1`, the Percent Effect was -5.22% in [1]; 2.7% in experiment [2]; 5.62% in [3]; -4.06% in experiment [4]; -6.14% in experiment [5]; -2.93% in [6]. In addition, the Percent Effect was -22.5% in experiment [7]; 8.2% in experiment [8]; 2.44% in experiment [9]; -23.5% in experiment [10]; 8.91% in [11]; -6.1% in experiment [12]. The Percent Effect in [13] is -2.29%.
On to `Cc1cccc(CN2CC[C@@H]3[C@@H]2CCN3C(=O)c2ccno2)n1`, for which the Percent Effect is -0.832% in [1]; -2.7% in experiment [2]; 3.7% in [3]; -8.15% in [4]; -3.73% in [5]; 6.84% in experiment [6]. Moreover, the Percent Effect in experiment [7] is -1.67%; in [8], 12.1%; in experiment [9] it was -11.7%; in experiment [10] it was -15.7%; in experiment [11], -13.9%; in [12] it was 1.22%. For the same compound, in experiment [13], the Percent Effect turned out to be 94%.
With `O=C(Cc1ccccn1)N1CCN2C[C@H](Oc3cccc(F)c3)C[C@H]2C1`, the Percent Effect in experiment [1] was -3.38%; in experiment [2] it was 0%; in [3], 9.34%; in [4], 1.39%; in [5] it was -4.03%; in [6], 1.07%. Moreover, the Percent Effect in experiment [7] was -1.59%; in [8], 1.84%; in [9] it was 18.6%; in [10], -10.5%; in [11], -2.16%; in experiment [12] it was -5.13%. In addition, in [13], the Percent Effect was -1.68%.
